# Out of some 390,000 compounds screened, about 360 (0.092%) were called active. Entries that show only a call come without a potency. Calls follow the shape of the dose curve; as a rule, active = well fitted inhibition curve with a large enough effect; inconclusive = small, poorly fitted or top-dose-only effect; inactive = no such curve, though single readings can be large or run the other way. For the sample, actives were picked, then their nearest neighbours and some compounds at random.
# Biological target: Isocitrate dehydrogenase [NADP] cytoplasmic (Homo sapiens) (UniProt O75874)
# Sequence (O75874 whole entry R132H, change not shown): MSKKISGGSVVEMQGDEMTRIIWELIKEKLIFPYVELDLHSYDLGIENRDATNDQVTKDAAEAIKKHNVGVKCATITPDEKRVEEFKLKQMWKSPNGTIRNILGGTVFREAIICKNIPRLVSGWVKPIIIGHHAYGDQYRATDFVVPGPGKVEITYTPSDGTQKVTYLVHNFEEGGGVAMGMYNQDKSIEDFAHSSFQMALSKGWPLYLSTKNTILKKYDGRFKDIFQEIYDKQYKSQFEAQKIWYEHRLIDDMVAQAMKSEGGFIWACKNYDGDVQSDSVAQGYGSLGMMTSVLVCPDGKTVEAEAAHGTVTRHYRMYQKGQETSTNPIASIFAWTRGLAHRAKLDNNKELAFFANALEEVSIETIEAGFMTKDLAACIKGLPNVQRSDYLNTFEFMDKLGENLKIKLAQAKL
# Test: qHTS for Inhibitors of mutant isocitrate dehydrogenase 1 (IDH1): qHTS; also: nearly all actives have a fitted effect of over 65% in size
# Conditions: IDH1-R132H enzyme, NADPH consumption, diaphorase/resazurin fluorescence; series mostly up to 76.6 µM
# Summary of the method: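 IDH1-R132H (0.5 ug/mL) preincubated 30 min with compound, then NADPH (0.016 mM) and alpha-KG (2 mM) added; 80 min at RT, pH 7.5. Remaining NADPH coupled via diaphorase/resazurin to fluorescence (540/590 nm); concentration-response curves normalized to no-enzyme control.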
# Potency is read from the fitted curve at half-maximal effect.
row,SMILES,Potency
1,O=C(Cn1c(=O)nc(-c2ccccc2)c2cc(Cl)ccc21)NCc1ccc(Cl)cc1,inactive
2,CCOC(=O)c1c(S(=O)(=O)NCC(=O)Nc2ccc(Cl)c(C(F)(F)F)c2)c(C)n(C)c1C,inactive
3,Cc1ccc(Cl)cc1N1CCN(C(=O)c2cnc3c(-c4ccc(F)cc4)c(C)nn3c2C)CC1,inactive
4,O=S(=O)(c1ccc(Br)cc1)c1nnn2c1nc(N1CCOCC1)c1sccc12,inactive
5,COc1cc2c(-c3ccc4c(c3)OCO4)c(-c3ccsc3)oc(=O)c2cc1OC,10 µM (active)
6,CCCCc1nn2c(=O)cc(COC(=O)c3ccccc3NC(=O)C(C)(C)C)nc2s1,inactive
7,COc1cc(-c2c(-c3ccc4c(c3)OCO4)noc2C)ccc1F,inactive
8,CCn1cc(C(=O)N(C)Cc2ccccc2)c(=O)c2cc(S(=O)(=O)N3CCCCCC3)ccc21,inactive
9,Cc1ccc(Cl)cc1NC(=O)C(C)n1nnc2sc(-c3ccccc3)cc2c1=O (stereo unspecified),inactive
10,CCC(=O)N1CCc2cc(S(=O)(=O)NCCC(=O)Nc3cccc(C)c3C)ccc21,inactive
11,COc1ccc(-c2onc(C)c2C)cc1S(=O)(=O)NCC1CCN(Cc2cccc(F)c2)CC1,inactive
12,Cc1ccc(-c2nn(CCC(=O)Nc3ccc(OC(F)(F)F)cc3)c(=O)c3ccccc23)cc1,inactive
13,CCc1ccccc1NC(=O)Cc1ccc(NC(=O)N2CCCCc3ccccc32)cc1,inactive
14,CCOc1cc(-c2nnc(SCC(=O)NC3CCCC3)nc2-c2ccc(OC)c(OCC)c2)ccc1OC,inactive
15,O=C(NCCc1ccc(Cl)cc1)c1ccc2nc(CCc3ccccc3)oc2c1,inactive
16,O=C(CCc1cn(Cc2ccc(F)cc2)c2ccccc12)NC1CCCCC1,inactive
17,COc1ccc(NC(=O)CSc2nccn2Cc2ccc3c(c2)OCO3)cc1,inactive
18,CCc1ccc(N(CC)C(=O)CCn2cnc3onc(-c4ccc(F)cc4)c3c2=O)cc1,inactive
19,Cc1noc(/C=C/N(C)C)c1S(=O)(=O)N1CCCC(C(=O)Nc2cccc(F)c2)C1 (stereo unspecified),inactive
20,CCNS(=O)(=O)c1ccc(NC(=O)CSc2nc(-c3ccco3)cc(C(F)(F)F)n2)cc1,inactive
21,CCOC(=O)C1CCN(c2ncnc3c2c(-c2ccccc2)cn3-c2ccc(C)cc2)CC1,inactive

row,SMILES,Potency
1,Cc1cc(Cl)ccc1NC(=O)Cc1ccc(NC(=O)N2CCCCc3ccccc32)cc1,inactive
2,COc1ccc(CNC(=O)COC(=O)C2=Cc3ccccc3OC2)cc1,52.1 µM (active)
3,CN(CC(=O)Nc1cccc(C(F)(F)F)c1)S(=O)(=O)c1cccs1,inactive
4,CCCCOc1ccc(Cn2c(=O)oc3ccc(C)cc32)cc1OC,inactive
5,CCCN1CCN(CCCNC(=O)c2ccc3nc(Cc4ccccc4)oc3c2)CC1,inactive
6,O=C1N(Cc2ccccc2)c2ccc(Cl)cc2C1(O)c1c[nH]c2ccccc12 (stereo unspecified),inactive
7,COc1ccccc1NC(=O)C1=C(C)Nc2nc(SCC(=O)c3ccc(C)cc3)nn2C1c1ccccc1C (stereo unspecified),inactive
8,COc1cccc(CC(=O)OCC(=O)NCc2ccc3c(c2)OCO3)c1,inactive
9,NC(=O)CSc1nc2c(oc3ccccc32)c(=O)n1Cc1ccccc1,inactive
10,O=C(Cn1c(=O)n(-c2ccc(F)cc2)c(=O)c2sc3ccccc3c21)NC1CCCC1,inactive
11,CCN(CCCNC(=O)c1cc2cc3cc(OC)ccc3nc2s1)c1ccccc1,inactive
12,Cc1ccc(C(=O)Nc2ccc(C(=O)O)cc2)cc1S(=O)(=O)Nc1ccccc1,inactive
13,COC(=O)c1cc(NC(=O)c2cnc(SC)nc2-c2ccccc2)cc(C(=O)OC)c1,inactive
14,COc1ccc(CN(C(=O)CSc2nnc(-c3ccc(OC)c(OC)c3)o2)c2ccc(F)cc2)cc1,inactive
15,O=C(C1COc2ccccc2O1)N(Cc1cccnc1)c1nc2c(F)cc(F)cc2s1 (stereo unspecified),inactive
16,CCc1ccc(CNC(=O)c2cc3c(=O)n(CC)c4ccccc4c3s2)cc1,inactive
17,COc1ccc(C)cc1NC(=O)COCc1cc(-c2cccs2)on1,inactive
18,COc1ccc(/C=C/c2nc(C#N)c(NCc3ccc(F)cc3)o2)cc1OC,inactive
19,CCCn1c(NCc2ccccc2F)nc2ccccc21,inactive
20,CCCn1c2ccccc2c2cnn(CC(=O)N(CC)c3cc(C)ccc3C)c(=O)c21,inactive
21,COc1cc(C(=O)N2CCN(c3ccc(Nc4ccc(C)cc4)nn3)CC2)cc(OC)c1OC,inactive

row,SMILES,Potency
1,COc1ccc(CCNC(=O)c2ccc3c(c2)nc(C)n3-c2ccc(Br)cc2)cc1OC,inactive
2,CN(Cc1ccccc1)c1ccc(-c2nc(-c3ccccc3)no2)cc1[N+](=O)[O-],inactive
3,Cc1nc2ccn(Cc3cccs3)c(=O)c2cc1C(=O)NCc1ccc(Cl)cc1,inactive
4,O=c1[nH]cnc2c1c(-c1ccccc1)cn2-c1ccc(F)cc1,inactive
5,COc1ccc(CNC(=O)c2cc3c(s2)-c2ccccc2OC3)cc1,inactive
6,COC(=O)c1cc(S(=O)(=O)N2CCN(c3cc(Cl)ccc3C)CC2)c[nH]1,inactive
7,Cc1ccc(Nc2nc3ccccc3nc2-n2nc(C)cc2C)c(Cl)c1,inactive
8,Cc1ccc2nc(-c3ccc(C)c(NC(=O)Cc4ccccc4)c3)oc2c1,inactive
9,CCCCn1c(CNC(=O)C23CC4CC(CC(C4)C2)C3)nnc1SCC(=O)Nc1ccc(C)cc1,inactive
10,O=C(CCn1c(=O)c2sccc2n(Cc2ccc(F)cc2)c1=O)NCc1ccc2c(c1)OCO2,inactive
11,COc1ccc(-c2nnc(SCC(=O)Nc3ccccc3C)o2)cc1OC,inactive
12,CCC(=O)N1N=C(c2ccc(OC)cc2)CC1c1cn(-c2ccccc2)nc1-c1cccs1 (stereo unspecified),inactive
13,O=[N+]([O-])/C=C/c1ccc2c(ccn2Cc2ccccc2)c1,20.7 µM (active)
14,CCOc1ccc(CNC(=O)Cn2cc3c(n2)-c2c(oc(C(=O)N4CCCC4)c2C)CC3)cc1,inactive
15,Cn1ccc2cc(S(=O)(=O)N3CCCC(C(=O)NCc4ccccc4F)C3)ccc21 (stereo unspecified),inactive
16,O=C(NCc1ccccc1)c1ccc2c(c1)nc1n2CCCCC1,inactive
17,CCCN(CCC)C(=O)Cn1c(=O)n(-c2ccc(Cl)cc2)c(=O)c2c3c(sc21)CCCCC3,inactive
18,COc1ccc(CN2C(=O)CC(Cc3ccc(C)cc3)C2=O)cc1OC (stereo unspecified),inactive
19,Cc1ccc(C(=O)N2c3ncnn3C3(CCCCC3)[C@@H]3CCCC[C@@H]32)cc1,inactive

# — PubChem BioAssay AID602179 (National Center for Advancing Translational Sciences (NCATS), 2012)
